The nature of the assay: probe aLefty2 binding to arrayed compounds – biochemical, biotinylated probe, 635/667 nm fluorescence, primary screen (AID 1094).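 Further: score merges spot fluorescence near 667 nm with spot signal-to-noise ratio.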 The note with it: small-molecule microarray, higher = more signal.
`CCCNC(=O)[C@@]1(Sc2ccc(C)cc2)CC(=O)N(Cc2ccccc2Cl)[C@@H]1c1ccc(CO)cc1`: the composite z-score came to 0.0493.
Take `C[C@H]1COC(=O)[C@H](Cc2ccccc2)NC(=O)[C@@H](C)COC(=O)[C@H](Cc2ccccc2)NC1=O`: the composite z-score was -0.243.
In turn, `CC(C)N1CC=CC23O[C@@H]4/C=C\CCCOC(=O)C4[C@H]2C(=O)N(CCO)[C@@H]3C1=O` (stereo partly specified) gave a composite z-score of -0.0766.
Next, `COC(=O)[C@@]1(Cc2ccc(OC)cc2)[C@H]2c3cc(C(=O)N(C)C)n(CCc4ccc(OC)c(Br)c4)c3C[C@H]2CN1C(=O)c1ccccc1`: 0.903; `COCCOC(=O)N1C(=O)[C@@]2(c3cc(C#CCCO)ccc31)[C@H](c1ccc(O)cc1)N1[C@H](c3ccccc3)[C@H](c3ccccc3)OC(=O)[C@H]1[C@@H]2C(=O)Nc1nc2ccccc2s1`: -0.0283; `C=CC[C@]1(C(=O)N2CCCCC2)N=C(c2ccc(OCCCO)cc2)O[C@H]1c1ccccc1N=[N+]=[N-]`: 0.619.
`CCCC=C(CCC)[C@@H](NS(=O)(=O)c1cccc(C(F)(F)F)c1)c1ccc(C(=O)OC)cc1` yielded a composite z-score of 1.06.
In turn, `COc1ccc([Si](C)(C)[C@@H]2[C@@H](CC(=O)N(CCO)Cc3ccccc3)O[C@]3(C(=O)N(Cc4cccc(N5CCC5=O)c4)c4ccccc43)[C@H]2C)cc1` came in with a composite z-score of -0.17.
Compound `COc1cc([C@@H]2N[C@H](C(=O)O)Cc3c2[nH]c2ccccc32)cc(OC)c1OC` came in with a composite z-score of -0.123.
For `COCC(=C=CC[C@H](O)c1ccc(OCCO)cc1)C[C@H](O)c1ccccn1`, the composite z-score is -0.0216.
`COCCOC(=O)N1C(=O)[C@@]2(c3cc(C#CC4(O)CCCCCC4)ccc31)[C@H](C(=O)N1CCCCCCC1)[C@H]1C(=O)O[C@H](c3ccccc3)[C@H](c3ccccc3)N1[C@@H]2c1ccc(O)cc1` gave a composite z-score of 0.873.
`C=CCC(OC(C)=O)[C@@H]1[C@@H](N(Cc2cc3ccccc3o2)C(=O)c2ccc(C)cc2)c2cc(OCCCO)ccc2N1C(=O)c1ccc2ccccc2n1` (stereo partly specified): the composite z-score was -0.168.
In turn, `C=C(COC)C(=O)CC[C@H](OC(=O)c1ccccc1-c1ccccc1C(=O)O)c1cccc(OCCO)c1` returned a composite z-score of -0.195.
In turn, `CC(C)[Si](OCC[C@H]1O[C@]2(C(=O)N(Cc3ccccc3)c3ccccc32)[C@@H](C)[C@@H]1[Si](C)(C)O)(C(C)C)C(C)C` displayed a composite z-score of -0.149.
In turn, `CO[C@H]1COC(=O)CC=C[C@H](C)[C@@H](OC)COC(=O)CC=C[C@@H]1C` showed a composite z-score of -0.169.
As to `COCCOC(=O)N1C(=O)[C@@]2(c3cc(C#CC4=CCCCC4)ccc31)[C@H](C(=O)NC[C@H](O)c1ccccc1)[C@H]1C(=O)O[C@H](c3ccccc3)[C@H](c3ccccc3)N1[C@@H]2c1ccccc1OCCO`, the composite z-score was 0.306.
`COc1cc2c(cc1OC)CN(C(=O)[C@H]1[C@@H]3C(=O)O[C@@H](c4ccccc4)[C@@H](c4ccccc4)N3[C@@H](c3ccc(O)cc3)[C@]13C(=O)Nc1ccc(C#CC4(O)CCCCCC4)cc13)CC2` displayed a composite z-score of 0.675.
Take `CN(C)C(=O)[C@@]1(Cc2ccccc2N=[N+]=[N-])N=C(c2ccc(OCCCO)cc2)O[C@H]1c1ccccc1CN=[N+]=[N-]`: the composite z-score was found to be 0.839.
Next, `CO[C@H]1COC(=O)[C@@H](C)COC(=O)[C@H](Cc2ccccc2)NC(=O)CC=C[C@H]1C`: -0.302; `CC(=O)NCCCC[C@@H]1NC(=O)[C@H]2C[C@@H](C(=O)NCCCCCCN(C)C)[C@@H](c3cccc(OCCO)c3)N2C1=O`: 0.536; `C=CCC(OC(C)=O)[C@@H]1[C@@H](N(Cc2ccc(-c3ccccc3)cc2)C(=O)c2ccc(-c3ccccc3)cc2)c2cc(OCCCO)ccc2N1C(=O)Cc1ccc(OC)cc1` (stereo partly specified): -0.0096.
As to `COCCCNC(=O)[C@@H]1c2ccccc2C(=O)N(CC23CC4CC(CC(C4)C2)C3)[C@H]1c1ccc(CO)cc1`, the composite z-score is 0.242.
Turning to `C=CCN1C(=O)[C@]2(O[C@H](CCn3cc(CCO)nn3)[C@@H]([Si](C)(C)c3ccc(OC)cc3)[C@@H]2C)c2cc(NC(=O)c3ccc(OC)cc3)ccc21`, the composite z-score turned out to be 0.205.
In turn, `C=C(CCCC)/C(=C/C[C@@H](OC(=O)c1ccncc1)c1ccc(CO)o1)c1cnc2ccccc2c1` yielded a composite z-score of 0.0561.
Regarding `COC(=O)Cn1c(C(=O)N2CCCC2)cc2c1C[C@H]1CN(C(=O)c3ccccc3)[C@@](Cc3ccc(OC)cc3)(C(=O)OC)[C@@H]21`, the composite z-score stood at 0.531.
Turning to `C=C(CCCC)C(=O)CC[C@@H](OC(C)=O)c1ccccc1OCCO`, the composite z-score is -0.214.
Next, `CCOC(=O)C[C@H]1[C@H](OC(=O)c2cc3ccccc3oc2=O)[C@@H](NC(=O)C2CCCCC2)c2cc(OCCCO)ccc2N1C(=O)c1ccc2ccccc2n1`: -0.124; `COC(=O)C(CC#Cc1ccc2c(c1)[C@]1(C(=O)N2)[C@H](C(=O)N2CCCCCCC2)[C@H]2C(=O)O[C@H](c3ccccc3)[C@H](c3ccccc3)N2[C@@H]1c1ccc(O)cc1)C(=O)OC`: -0.294; `C=C[C@H](OC)[C@@H](OC(=O)Nc1ccc(SC)cc1)c1ccc(O)c(F)c1`: -0.0174.
Next, `O=C1O[C@@H](c2ccccc2)[C@@H](c2ccccc2)N2[C@@H](c3ccc(OCCO)cc3)[C@]3(C(=O)Nc4ccc(C#CCCO)cc43)[C@@H](C(=O)N3CCN(c4ncccn4)CC3)[C@H]12`: -0.124.
For the compound `C=CCC(OC(C)=O)[C@@H]1[C@@H](N(Cc2cccc3ccccc23)C(=O)Cc2ccc(F)cc2)c2cc(OCCCO)ccc2N1C(=O)Cc1ccc2ccccc2c1` (stereo partly specified), the composite z-score was -0.0197.
Compound `O=C1O[C@@H](c2ccccc2)[C@@H](c2ccccc2)N2[C@@H](c3ccc(O)cc3)[C@]3(C(=O)Nc4ccc(C#CC5(O)CCCCCC5)cc43)[C@@H](C(=O)Nc3nc4ccccc4s3)[C@H]12` showed a composite z-score of 0.718.
Take `C#CCCCON=C1C[C@@H](O)[C@@H](O)[C@@H]2[C@@H]3C(=O)N(Cc4ccc5c(c4)OCO5)C(=O)[C@@H]3CC[C@@H]12`: the composite z-score was -0.0367.
The compound `O=C1O[C@H](c2ccccc2)[C@H](c2ccccc2)N2[C@H]1[C@@H](C(=O)NC[C@H](O)c1ccccc1)[C@]1(C(=O)Nc3ccc(C#CC4(O)CCCCCC4)cc31)[C@H]2c1ccc(OCCO)cc1` showed a composite z-score of 0.159.
Compound `CCOC(=O)C1=C[C@@H](c2ccccc2)N(S(=O)(=O)c2ccc(C)cc2)[C@H]1c1ccc(F)cc1` returned a composite z-score of -0.0141.
`O=[N+]([O-])c1ccc(C[n+]2ccc3ccc(O)cc3c2)o1` came in with a composite z-score of -0.155.
